High-throughput results as filed in PubChem.
Only some compounds are listed: those with a hit (about 2.8% of all), similar ones and a draw of the others.
Six1-Eya2 blk = qHTS Assay for Inhibitors of the Six1/Eya2 Interaction. Homeobox protein SIX1 (Homo sapiens) + Protein phosphatase EYA2 (Homo sapiens), …. AlphaScreen GST-Six1/His-Eya2 binding, biochemical; active compounds read low. activity change, % (concentration not given with the values). 360,000 compounds, 0.56% hits; in the data active = activity change below about -65%; inconclusive = mostly about -30% to -63%; note: % is set by controls: 0 for no effect and ±100 for the full control effect
Target sequence (O00167 whole entry, looked up): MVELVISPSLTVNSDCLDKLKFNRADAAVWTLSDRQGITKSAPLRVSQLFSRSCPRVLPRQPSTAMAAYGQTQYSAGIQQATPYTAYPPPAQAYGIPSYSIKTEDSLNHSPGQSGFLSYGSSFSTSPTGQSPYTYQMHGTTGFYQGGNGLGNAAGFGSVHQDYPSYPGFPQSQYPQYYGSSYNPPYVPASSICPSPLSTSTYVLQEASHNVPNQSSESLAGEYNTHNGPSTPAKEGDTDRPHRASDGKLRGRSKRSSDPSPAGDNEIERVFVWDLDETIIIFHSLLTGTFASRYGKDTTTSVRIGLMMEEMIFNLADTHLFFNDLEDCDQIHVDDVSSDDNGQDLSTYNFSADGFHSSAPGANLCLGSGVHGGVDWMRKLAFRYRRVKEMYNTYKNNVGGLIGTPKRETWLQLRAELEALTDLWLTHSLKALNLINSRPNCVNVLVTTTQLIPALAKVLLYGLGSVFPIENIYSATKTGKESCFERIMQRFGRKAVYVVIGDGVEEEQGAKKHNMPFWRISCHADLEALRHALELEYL
Target sequence (Q15475 whole entry, looked up): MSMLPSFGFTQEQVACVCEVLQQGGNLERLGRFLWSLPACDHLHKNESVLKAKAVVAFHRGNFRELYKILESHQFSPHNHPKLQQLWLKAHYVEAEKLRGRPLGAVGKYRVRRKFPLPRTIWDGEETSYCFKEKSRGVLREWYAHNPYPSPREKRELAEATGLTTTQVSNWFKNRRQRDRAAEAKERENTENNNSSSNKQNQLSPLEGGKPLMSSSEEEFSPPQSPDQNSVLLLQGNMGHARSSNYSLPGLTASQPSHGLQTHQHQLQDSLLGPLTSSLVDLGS
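AlphaScreen luminescence read after one hour at 37 °C in darkness. Pin-transferred compounds met GST-Six1 and His-Eya2 protein (5X stock 250 nM/500 nM) plus glutathione donor and Ni-chelate acceptor beads (5X, 50 ug/mL).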
ATXN2 expr inh = Primary qHTS for Inhibitors of ATXN expression; HEK-293 ATXN2-luciferase reporter, luminescence, 24 h; Potency, µM (highest dose often 57 µM), without a hit: at the top dose activity change, negative = inhibition, most hits filed as inhibitors; 360,000 compounds, 0.72% hits; AID 1745845, 2022; note: potency is the fitted concentration of half-maximal effect; % is set by controls: 0 for no effect and ±100 for the full control effect; nearly all actives have a fitted effect of over 55% in size
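qHTS (up to 57 uM final) was run with 24 h compound exposure of reporter cells at 37 °C. Each well was multiplexed: SteadyGlo luminescence measured ATXN2-luciferase expression after a fluorogenic Gly-Phe-AFC viability readout (25 uM final).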
CtBP-E1A blk = qHTS Assay for Inhibitors of the CtBP/E1A Interaction | CtBP / adenovirus E1A interaction (AlphaScreen) | AlphaScreen GST-E1A/His-CtBP binding, 1536-well; active compounds read low | activity change, % (test concentration not listed) | 340,000 compounds, 0.49% hits; in the data active = activity change below about -65%; inconclusive = mostly about -30% to -63%; note: % is set by controls: 0 for no effect and ±100 for the full control effect
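Steps: dispense buffer (Tris pH 8.0, NaCl 300 mM, TCEP 1 mM, BSA, Tween 20); add 5X protein mix (GST-E1A, His-CtBP, 125 nM each); pin 23 nL compound; 2 h at 37 °C, dark; add 5X beads (50 ug/mL); 1 h; read.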
S2 tox = Viability Counterscreen for Primary qHTS for Inhibitors of ATXN expression. Potency, µM (titrated, usually from 56.7 µM), hits mostly cytotoxic. 400,000 compounds, 0.49% hits. AID 651635, 2014. S2 cells (HEK-293 line with an ATXN2-luciferase reporter) viability, CellTiter-Fluor protease fluorescence, 24 h; note: potency is the fitted concentration of half-maximal effect; nearly all actives have a fitted effect of over 40% in size
TGFb inhibitor = qHTS for Inhibitors of TGF-b | 410,000 compounds, 1.2% hits | HepG2 CAGA-GFP TGF-b/SMAD3 reporter, GFP fluorescence, 18 h; TGF-beta stimulated, 500 pg/mL final | Potency, µM (doses to about 46.1 µM), inactives show top-dose activity, negative = inhibition, usual class: inhibitors; note: potency is the fitted concentration of half-maximal effect; % is set by controls: 0 for no effect and ±100 for the full control effect; nearly all actives have a fitted effect of over 65% in size
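GFP signal (ex488/em500-530) from TGF-beta-stimulated HEPG2 CAGA-GFP cells, 500 pg/mL final, 18 h at 37 degrees C in DMEM plus 1% FBS, normalized to unstimulated and DMSO-stimulated controls.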
HepG2 tox = qHTS for Inhibitors of TGF-b: Cytotox Counterscreen; 410,000 compounds, 0.76% hits; Potency, µM (titrated, usually from 46.1 µM), without a hit: top-dose activity change, negative = cytotoxicity, most hits filed as cytotoxic; HepG2 CAGA-GFP viability, ATP luminescence, 18 h; note: potency is the fitted concentration of half-maximal effect
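HepG2 CAGA-GFP cells (1000/well, DMEM with 1% FBS) received compound, then TGF-beta at 500 pg/mL final, and were incubated 18 hours at 37 degrees C. Viability was read by CellTiter-Glo luminescence. Media-only wells were set as complete cell-killing and DMSO as no toxicity.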
* hit, by the source's call; [ ] = dose if it differs, or a comment. Unless noted, calls come from the whole dose curve; as a rule, active = well fitted curve in the direction sought with a large enough effect; inconclusive = small, poorly fitted or top-dose-only effect, or another doubt; inactive = no such curve, though single readings can be large; an effect the other way counts as inactive or inconclusive.

Results for Cn1c(=O)c2c(nc(CN3CCc4ccccc4C3)n2CC(=O)c2ccccc2)n(C)c1=O ?
Six1-Eya2 blk: -13.7; ATXN2 expr inh: -4.9%; CtBP-E1A blk: -10.3; S2 tox: inactive; TGFb inhibitor: 7.94µM*; HepG2 tox: -30.8%

What do the screens show for `CCCCN1C(=O)c2[nH]nc(-c3ccccc3O)c2C1c1ccc(OCc2ccccc2)cc1` (stereo not drawn)?
TGFb inhibitor: 3.55µM*; HepG2 tox: -69.6%

What do the screens show for `Cc1cc(NC(=O)C2CCN(S(=O)(=O)c3ccc(Br)s3)CC2)ccc1Br`?
ATXN2 expr inh: 11.6%; S2 tox: inactive; TGFb inhibitor: inconclusive; HepG2 tox: -10.1%

How did CC(C)(C)c1ccc(/C=C(\c2nc3ccccc3[nH]2)S(=O)(=O)c2ccccc2)cc1 do in these assays?
Six1-Eya2 blk: -13.3; ATXN2 expr inh: 15.8µM*; CtBP-E1A blk: -7.1; S2 tox: 20µM*; TGFb inhibitor: 15.8µM*; HepG2 tox: -50.9%

Results for Nc1cccc2c1C(=O)N(C(=O)/C=C/c1cccc(Br)c1)C2=O ?
Six1-Eya2 blk: 0.3; ATXN2 expr inh: inconclusive; CtBP-E1A blk: -25.3; S2 tox: inactive; TGFb inhibitor: -21.1%; HepG2 tox: -2.0%

Results for N=c1n(CCO)c2ccccc2n1CCOc1ccc(Cl)cc1Cl ?
Six1-Eya2 blk: 1.6; ATXN2 expr inh: 20µM*; CtBP-E1A blk: -4.5; TGFb inhibitor: inconclusive; HepG2 tox: 11.2µM*

Results for CC(C)CC(N)c1csc(NC(=O)Nc2ccccc2C(C)(C)C)n1 (stereo not drawn) ?
Six1-Eya2 blk: 1.3; ATXN2 expr inh: inconclusive; CtBP-E1A blk: -16.5; S2 tox: inactive; TGFb inhibitor: 14.1µM*; HepG2 tox: -99.6%

How did CCCNC(=O)c1ccc2c(=O)c(O)c(-c3cccc(Br)c3)[nH]c2c1 do in these assays?
Six1-Eya2 blk: -2.9; ATXN2 expr inh: 22.4µM*; CtBP-E1A blk: inconclusive; S2 tox: inactive; TGFb inhibitor: inconclusive; HepG2 tox: 0.7%

How did COc1ccc(S(=O)(=O)N(CCc2ccccc2)CC(=O)N/N=C/c2ccc3c(c2)OCO3)cc1 do in these assays?
Six1-Eya2 blk: 0.8; ATXN2 expr inh: -2.7%; CtBP-E1A blk: -11.0; S2 tox: inactive; TGFb inhibitor: -12.4%; HepG2 tox: 23.9%

Results for CCN(Cc1ccccc1)S(=O)(=O)c1ccc(C(=O)N(CCCN(C)C)c2nc3cc4c(cc3s2)OCCO4)cc1 ?
Six1-Eya2 blk: inconclusive; ATXN2 expr inh: inconclusive; CtBP-E1A blk: inconclusive; S2 tox: inconclusive; TGFb inhibitor: inconclusive; HepG2 tox: -92.6%

Results for CCOC(=O)c1ccc(N2CCN(c3ccc(F)cc3)CC2)c(NC(=O)Nc2ccc(CC)cc2)c1 ?
TGFb inhibitor: 20.2%; HepG2 tox: -1.2%

Results for Cc1sc(NC(=O)c2ccco2)c(C(c2ccc(F)cc2)N2CCN(C)CC2)c1C (stereo not drawn) ?
Six1-Eya2 blk: -20.6; ATXN2 expr inh: 0.8%[11.3 µM]; CtBP-E1A blk: -5.8; S2 tox: inactive; TGFb inhibitor: 15.8µM*; HepG2 tox: 11.2µM*

Results for CC(=O)Nc1ccc(C2Sc3ccccc3NC3=C2C(=O)c2ccccc23)cc1 (stereo not drawn) ?
ATXN2 expr inh: 12.0%; S2 tox: 15.8µM*; TGFb inhibitor: inconclusive; HepG2 tox: -25.6%

How did COc1ccccc1CCNC(=O)C(=O)NCC(c1cccs1)S(=O)(=O)c1ccc(C)cc1 (stereo not drawn) do in these assays?
ATXN2 expr inh: -2.0%; S2 tox: inactive; TGFb inhibitor: -6.0%; HepG2 tox: -10.6%

How did COc1ccccc1CN1CCNC(=O)C1=O do in these assays?
ATXN2 expr inh: 5.3%; S2 tox: inactive; TGFb inhibitor: -3.2%; HepG2 tox: 3.1%
